In PubChem BioAssay (NCI):
The panel holds about 83,000 compounds, 20% with a hit somewhere; the sample as a whole holds those more often.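 Single-dose data. Exposure time 48 hours. Values below 10 considered active.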 The source made the active and inactive calls.

What was measured:
Assay in all cases: NCI-60 one-dose screen, 48 h (100 = growth as untreated, 0 = no growth, -100 = all killed)
Conditions in all cases: 10 µM unless noted
HCT-15 colon = tested on: HCT-15 colon
HT29 colon = tested on: HT29 colon
SNB-75 CNS = tested on: SNB-75 CNS
SNB-19 CNS = tested on: SNB-19 CNS
U251 CNS = tested on: U251 CNS
PC-3 prostate = tested on: PC-3 prostate
SK-MEL-5 melanoma = tested on: SK-MEL-5 melanoma
UACC-62 melanoma = tested on: UACC-62 melanoma
LOX IMVI melanoma = tested on: LOX IMVI melanoma
SK-MEL-28 melanoma = tested on: SK-MEL-28 melanoma
SK-MEL-2 melanoma = tested on: SK-MEL-2 melanoma
SN12C renal = tested on: SN12C renal
UO-31 renal = tested on: UO-31 renal
TK-10 renal = tested on: TK-10 renal
ACHN renal = tested on: ACHN renal
CAKI-1 renal = tested on: CAKI-1 renal
A498 renal = tested on: A498 renal
CCRF-CEM leukemia = tested on: CCRF-CEM leukemia
MOLT-4 leukemia = tested on: MOLT-4 leukemia
EKVX NSCLC = tested on: EKVX NSCLC

Measured: growth

CCn1c(CN2CCN(Cc3ccccc3)CC2)nc2cc(NC(=O)c3cccs3)ccc21
active: HCT-15 colon 3.47% | HT29 colon -55.6% | SNB-75 CNS -96.6% | SNB-19 CNS -41.7% | U251 CNS -91.4% | PC-3 prostate -51.5% | SK-MEL-5 melanoma -98.9% | UACC-62 melanoma -92.8% | LOX IMVI melanoma -89.7% | SK-MEL-28 melanoma -91.2% | SK-MEL-2 melanoma -50.1% | SN12C renal -87.6% | UO-31 renal -96.7% | TK-10 renal -94.1% | ACHN renal -79.2% | CAKI-1 renal -92.5% | A498 renal -91.6% | CCRF-CEM leukemia -39.2% | MOLT-4 leukemia -11.3%

COc1cccc(NC(=O)[C@H](C(C)C)n2c(=O)[nH]c3ccccc3c2=O)c1
inactive: HCT-15 colon 104% | HT29 colon 101% | SNB-75 CNS 102% | SNB-19 CNS 117% | U251 CNS 96.8% | PC-3 prostate 95.1% | SK-MEL-5 melanoma 99.2% | UACC-62 melanoma 107% | LOX IMVI melanoma 99.7% | SK-MEL-28 melanoma 114% | SK-MEL-2 melanoma 101% | SN12C renal 105% | UO-31 renal 101% | TK-10 renal 105% | ACHN renal 104% | CAKI-1 renal 97.6% | A498 renal 114% | CCRF-CEM leukemia 94.8% | MOLT-4 leukemia 96.8%

Cc1ccc(O)c(Cc2ccccc2)c1
inactive: HCT-15 colon 107% | HT29 colon 97.2% | SNB-75 CNS 74.9% | SNB-19 CNS 96.9% | U251 CNS 94.6% | PC-3 prostate 79.9% | SK-MEL-5 melanoma 109% | UACC-62 melanoma 90.2% | LOX IMVI melanoma 96.4% | SK-MEL-28 melanoma 108% | SK-MEL-2 melanoma 93.8% | EKVX NSCLC 116% | SN12C renal 90.3% | TK-10 renal 100% | ACHN renal 100% | A498 renal 99.9% | CCRF-CEM leukemia 103%

CC1CCN(Cc2ccc(NC(=O)c3cc4ccc5cccnc5c4[nH]3)cc2)CC1
inactive: HCT-15 colon 22.2% | SNB-75 CNS 14.5% | SNB-19 CNS 64.6% | U251 CNS 14.7% | PC-3 prostate 41.6% | SK-MEL-2 melanoma 12% | SN12C renal 33% | UO-31 renal 36.7% | TK-10 renal 51.1% | ACHN renal 53.9% | MOLT-4 leukemia 11.8%
active: HT29 colon 6.27% | SK-MEL-5 melanoma 2% | UACC-62 melanoma -65.4% | LOX IMVI melanoma 8.82% | SK-MEL-28 melanoma -31.9% | CAKI-1 renal 4.42% | A498 renal -8.68% | CCRF-CEM leukemia 3.08%

Cc1[nH]n(C(=O)c2ccncc2)c(=O)c1N=Nc1ccc(O)c(C(=O)O)c1
active: CCRF-CEM leukemia -36.1%
inactive: HCT-15 colon 112% | HT29 colon 115% | SNB-75 CNS 89.9% | SNB-19 CNS 116% | U251 CNS 119% | PC-3 prostate 102% | SK-MEL-5 melanoma 106% | UACC-62 melanoma 96.2% | LOX IMVI melanoma 75.7% | SK-MEL-28 melanoma 109% | SK-MEL-2 melanoma 159% | SN12C renal 93.6% | UO-31 renal 78.9% | TK-10 renal 83.2% | ACHN renal 106% | A498 renal 110% | MOLT-4 leukemia 87.4%

CCN(CC)CCCC(C)N/C(c1cccc(OC)c1)=c1\c(=O)[nH]n(-c2c3ccccc3nc3ccccc23)c(=O)\c1=C(/NC(C)CCCN(CC)CC)c1cccc(OC)c1 (stereo not drawn)
active: HCT-15 colon 2.74% | HT29 colon -68% | SNB-75 CNS -22.5% | U251 CNS -73% | PC-3 prostate -57.7% | SK-MEL-5 melanoma -98.9% | UACC-62 melanoma -77.9% | LOX IMVI melanoma -66.1% | SK-MEL-28 melanoma -96% | SK-MEL-2 melanoma -75.2% | SN12C renal 5.78% | UO-31 renal -48.5% | TK-10 renal -23% | ACHN renal -61.8% | CAKI-1 renal 1.65% | A498 renal -85.9% | MOLT-4 leukemia -22.7%
inactive: SNB-19 CNS 13%

C=CCn1c(SCC(=O)Nc2ccc(C(=O)/C=C/c3ccccc3)cc2)nnc1-c1ccc(OC)c(OC)c1
inactive: HCT-15 colon 64.2% | HT29 colon 80.1% | SNB-75 CNS 79.1% | SNB-19 CNS 76.4% | U251 CNS 72.7% | PC-3 prostate 67.8% | SK-MEL-5 melanoma 61.3% | UACC-62 melanoma 72.1% | LOX IMVI melanoma 84.9% | SK-MEL-28 melanoma 97.6% | SK-MEL-2 melanoma 85.2% | SN12C renal 74.7% | UO-31 renal 55.7% | TK-10 renal 87.6% | ACHN renal 86.8% | A498 renal 75% | CCRF-CEM leukemia 83.7% | MOLT-4 leukemia 58.2%

COc1ccc(C2=CC(c3ccc(OC)cc3Br)N3C=CSC3=N2)cc1 (stereo not drawn)
active: HT29 colon -6.33%
inactive: HCT-15 colon 27.5% | SNB-75 CNS 63.7% | SNB-19 CNS 62.3% | U251 CNS 37.2% | PC-3 prostate 50.4% | SK-MEL-5 melanoma 78.7% | UACC-62 melanoma 71.2% | LOX IMVI melanoma 16.6% | SK-MEL-28 melanoma 84% | SK-MEL-2 melanoma 109% | SN12C renal 57.6% | UO-31 renal 37.7% | TK-10 renal 72% | ACHN renal 71.4% | A498 renal 72.2% | CCRF-CEM leukemia 26.9% | MOLT-4 leukemia 36.7%

O=C(CS)OCC(COC(=O)CS)(COC(=O)CS)COC(=O)CS
active: MOLT-4 leukemia 3.08%
inactive: HCT-15 colon 85% | HT29 colon 98.9% | SNB-75 CNS 74.5% | SNB-19 CNS 119% | U251 CNS 103% | PC-3 prostate 83.4% | SK-MEL-5 melanoma 102% | UACC-62 melanoma 67.9% | LOX IMVI melanoma 70.5% | SK-MEL-28 melanoma 90.1% | SK-MEL-2 melanoma 40.6% | SN12C renal 90.2% | UO-31 renal 93.5% | TK-10 renal 113% | ACHN renal 93.9% | CAKI-1 renal 96.5% | A498 renal 104%

COc1ccc(NC(=O)C2c3ccccc3C(=O)N(CC(C)C)C2c2cccs2)cc1 (stereo not drawn)
inactive: HCT-15 colon 98.9% | HT29 colon 101% | SNB-75 CNS 92.6% | SNB-19 CNS 111% | U251 CNS 96% | PC-3 prostate 95.1% | SK-MEL-5 melanoma 89.1% | UACC-62 melanoma 89.5% | LOX IMVI melanoma 86.3% | SK-MEL-28 melanoma 105% | SK-MEL-2 melanoma 102% | SN12C renal 92.1% | UO-31 renal 108% | TK-10 renal 97.8% | ACHN renal 97.3% | CAKI-1 renal 92.2% | A498 renal 86.7% | CCRF-CEM leukemia 92.7% | MOLT-4 leukemia 98.6%

CCOC(=O)Nc1ccc2nc(-c3cscn3)[nH]c2c1
inactive: HCT-15 colon 37.8% | HT29 colon 14.8% | SNB-75 CNS 33.1% | SNB-19 CNS 63.2% | U251 CNS 35% | PC-3 prostate 82.2% | SK-MEL-5 melanoma 31.9% | UACC-62 melanoma 45.4% | LOX IMVI melanoma 46.6% | SK-MEL-28 melanoma 53.4% | SK-MEL-2 melanoma 32.4% | SN12C renal 51.1% | UO-31 renal 50.9% | TK-10 renal 63.2% | CAKI-1 renal 39.3% | A498 renal 41.8% | CCRF-CEM leukemia 70.8% | MOLT-4 leukemia 49.9%

O=c1c2sc3ncc(Cl)cc3c2nnn1-c1cccc(Cl)c1
inactive: HCT-15 colon 87.5% | HT29 colon 75.9% | SNB-75 CNS 70.1% | SNB-19 CNS 98.2% | U251 CNS 59.9% | PC-3 prostate 82.7% | SK-MEL-5 melanoma 96.3% | UACC-62 melanoma 96.8% | LOX IMVI melanoma 52.9% | SK-MEL-28 melanoma 90.5% | SK-MEL-2 melanoma 92.9% | SN12C renal 74.3% | UO-31 renal 48.5% | TK-10 renal 93% | ACHN renal 46.1% | CAKI-1 renal 67.4% | A498 renal 63.1% | MOLT-4 leukemia 90.2%

COc1ccc(Nc2ncccc2C(=O)NCc2cn(Cc3cc(OC)cc(OC)c3)nn2)cc1
inactive: HCT-15 colon 104% | HT29 colon 97.8% | SNB-75 CNS 81.7% | SNB-19 CNS 106% | U251 CNS 98.6% | PC-3 prostate 90.9% | SK-MEL-5 melanoma 97.6% | UACC-62 melanoma 97.1% | LOX IMVI melanoma 96.5% | SK-MEL-28 melanoma 113% | SK-MEL-2 melanoma 89.5% | SN12C renal 109% | UO-31 renal 65.7% | TK-10 renal 108% | ACHN renal 93.8% | CAKI-1 renal 101% | A498 renal 95.8% | MOLT-4 leukemia 82.7%

COc1ccc(-c2nc3ccc(Cc4ccc5nc(-c6ccc(OC)cc6)[nH]c5c4)cc3[nH]2)cc1
inactive: HCT-15 colon 77.1% | HT29 colon 44.2% | SNB-75 CNS 92.9% | SNB-19 CNS 49% | U251 CNS 16.9% | PC-3 prostate 43.3% | SK-MEL-5 melanoma 13.5% | UACC-62 melanoma 38.2% | LOX IMVI melanoma 15.7% | SK-MEL-28 melanoma 82.3% | SK-MEL-2 melanoma 41.2% | SN12C renal 42.4% | UO-31 renal 89.3% | TK-10 renal 75.1% | ACHN renal 85.4% | CAKI-1 renal 56.3% | CCRF-CEM leukemia 13.4% | MOLT-4 leukemia 43.7%

CCOC(=O)c1sc2nc(-c3cc4ccccc4o3)cc(-c3ccc(Cl)cc3)c2c1N
inactive: HCT-15 colon 101% | HT29 colon 105% | SNB-75 CNS 74.7% | SNB-19 CNS 101% | U251 CNS 95.8% | PC-3 prostate 77% | SK-MEL-5 melanoma 110% | UACC-62 melanoma 66.8% | LOX IMVI melanoma 91.6% | SK-MEL-28 melanoma 108% | SK-MEL-2 melanoma 83.8% | SN12C renal 82.4% | UO-31 renal 87.2% | TK-10 renal 145% | ACHN renal 80.9% | A498 renal 98.2% | CCRF-CEM leukemia 84% | MOLT-4 leukemia 99.3%

Cc1cc(N=Nc2ccc(-c3ccc(N=Nc4ccc(O)c(C(=O)O)c4)cc3)cc2)c(N)c(N=Nc2ccc(C(=O)O)cc2)c1N
inactive: HCT-15 colon 74.8% | HT29 colon 76.6% | SNB-75 CNS 82.5% | SNB-19 CNS 95.5% | U251 CNS 88.4% | PC-3 prostate 78.1% | SK-MEL-5 melanoma 87% | UACC-62 melanoma 71.2% | LOX IMVI melanoma 93.9% | SK-MEL-28 melanoma 80.6% | SK-MEL-2 melanoma 91.8% | SN12C renal 91% | UO-31 renal 76.9% | TK-10 renal 134% | CAKI-1 renal 86% | A498 renal 101% | MOLT-4 leukemia 90.1%

Nc1ccc(C(OC(=O)c2cc3ccccc3c(Cc3c(O)c(C(=O)OC(c4ccc(N)cc4)(c4ccc(N)cc4)c4ccc(N)cc4)cc4ccccc34)c2O)(c2ccc(N)cc2)c2ccc(N)cc2)cc1
active: HT29 colon 8.68% | SNB-75 CNS 8.57% | PC-3 prostate -3.26% | SK-MEL-5 melanoma -47.1% | SK-MEL-2 melanoma -17.2% | SN12C renal -2.33%
inactive: HCT-15 colon 49.6% | SNB-19 CNS 19% | U251 CNS 11.2% | UACC-62 melanoma 10.7% | LOX IMVI melanoma 24% | SK-MEL-28 melanoma 33.9% | UO-31 renal 29% | TK-10 renal 44.6% | ACHN renal 47.5% | CAKI-1 renal 11.3% | CCRF-CEM leukemia 21.6% | MOLT-4 leukemia 21%
